JMJD2A Tudor inh = qHTS Assay for Inhibitors of JMJD2A-Tudor Domain; Lysine-specific demethylase 4A (Homo sapiens), O75164; AlphaScreen JMJD2A-Tudor / H3K4me3 peptide binding; Potency, µM (highest dose often 114 µM), for inactives: at the highest dose activity change, negative = inhibition, hits mostly inhibitors; actives 4.4% (n = 390,000); AID 504339, 2011; also: % is scaled to controls: 0 for no effect and ±100 for the full control effect; nearly all actives have a fitted effect of over 50% in size
BAZ2B block = qHTS Assay for Inhibitors of BAZ2B; Bromodomain adjacent to zinc finger domain protein 2B (Homo sapiens), Q9UIF8; actives 4.4% (n = 360,000); AID 504333, 2011; Potency, µM (highest dose often 114 µM), for inactives: at the top dose activity change, negative = inhibition, usual class: inhibitors; AlphaScreen BAZ2B-H3K14Ac peptide displacement; also: % is scaled to controls: 0 for no effect and ±100 for the full control effect; nearly all actives have a fitted effect of over 60% in size
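Protein-peptide AlphaScreen: BAZ2B 50 nM, b-H3K14Ac 50 nM, 1x PBS pH 7.4 + 0.01% Tween-20. Preincubation 30 min RT; cpd 30 min RT (top 110 uM); beads 20 min RT, light-protected.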
G9a block = qHTS Assay for Inhibitors of Histone Lysine Methyltransferase G9a. Histone-lysine N-methyltransferase EHMT2 (Homo sapiens), Q96KQ7. actives 8.8% (n = 350,000). AID 504332, 2011. G9a H3K9 monomethylation, AlphaScreen, 2 h. Potency, µM (doses to about 102 µM), for inactives: top-dose activity, negative = inhibition, actives largely listed as inhibitors; also: % is scaled to controls: 0 for no effect and ±100 for the full control effect; nearly all actives have a fitted effect of over 75% in size
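G9a (20 nM) was preincubated 15 min with compound, then reacted 2 h at room temperature with 500 nM biotin-H3K9 peptide and 20 µM SAM. Monomethyl-H3K9 detected by AlphaScreen using anti-H3K9me1 antibody.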
Sfp inh = qHTS Assay for Inhibitors of Bacillus subtilis Sfp phosphopantetheinyl transferase (PPTase); 4'-phosphopantetheinyl transferase ffp (Bacillus subtilis), Q9F4F7; Biochemical Sfp PPTase activity, qHTS; Potency, µM, for the others: largest response in the series, negative = inhibition, actives largely listed as inhibitors; actives 3.5% (n = 310,000);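 also: the enzyme is Sfp with the accession as filed and its product quenches rhodamine fluorescence; 0% = enzyme reaction without inhibitor and -100% = no enzyme wells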
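Fluorescence-quenching assay with 15 nM Sfp, 5 uM rhodamine-CoA and 12.5 uM BHQ-2-labelled ybbR peptide in pH 7.6 Hepes/MgCl2 buffer. Enzyme was pre-incubated with compound for 15 min at room temperature. Rate was taken from the 30-min fluorescence change (525/598 nm).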
HP1b chromo inh = HTS for Inhibitors of HP1-beta Chromodomain Interactions with Methylated Histone Tails; Chromobox protein homolog 1 (Homo sapiens), P83916; AlphaScreen HP1-beta / biotin-H3K9me3 peptide binding; Potency, µM (titrated, usually from 114 µM), for inactives: top-dose activity change, negative = inhibition, usual class: inhibitors; actives 0.56% (n = 390,000); AID 540317, 2011; also: nearly all actives have a fitted effect of over 70% in size
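AlphaScreen: HP1-beta (50 nM) preformed 30 min with biotin-H3(1-18)K9me3 peptide (50 nM) in PBS pH 7.4, 0.01% Tween-20. Compound added for 30 min at RT, then streptavidin donor/nickel chelate acceptor beads (10 ug/mL) for 30 min.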
TDP1 inh = qHTS Assay for Inhibitors of Tyrosyl-DNA Phosphodiesterase (TDP1). Potency, µM (doses to about 130 µM), for inactives: at the top dose activity change, negative = inhibition, hits mostly inhibitors. Tyrosyl-DNA phosphodiesterase 1 (Homo sapiens), Q9NUW8. AID 485290, 2010. recombinant TDP1, AlphaScreen DNA substrate cleavage. actives 0.28% (n = 350,000); also: % is scaled to controls: 0 for no effect and ±100 for the full control effect; nearly all actives have a fitted effect of over 40% in size
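Compounds were preincubated with Tdp1 (1 nM final) for 15 min at room temperature before substrate (15 nM final) started a 5 min reaction; beads (10 ug/ml final) were then added for 10 min before AlphaScreen detection.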
Active calls of the source: *; u = inconclusive; x = no result given; [ ] = remark or other dose. Only some compounds are listed: those with a hit (about 12% of all), similar ones and a draw of the others. Calls follow the shape of the dose curve; as a rule, active = well fitted curve in the direction sought with a large enough effect; inconclusive = small, poorly fitted or top-dose-only effect, or another doubt; inactive = no such curve, though single readings can be large; an effect the other way counts as inactive or inconclusive. Potency is read from the fitted curve at half-maximal effect.

SMILES | JMJD2A Tudor inh | BAZ2B block | G9a block | Sfp inh | HP1b chromo inh | TDP1 inh
COc1cc(CNC(=O)C2CC2)ccc1OCc1ccccc1 | -18% | -15% | 25% | 10% | 14% | 13%
Cc1nn(Cc2ccc(Cl)cc2)c(C)c1NC(=O)CSc1nc2c(c(C(F)(F)F)n1)CCc1ccccc1-2 | -29% | 6% | 15%[0.501 µM] | 35µM* | 3% | 5%
O=C(O)c1ccc(-n2c(-c3cc(-c4ccco4)[nH]n3)n[nH]c2=S)cc1 | 20µM* | 45µM* | 4%[0.501 µM] | 45µM* | 12% | x
O=C1CC(c2ccco2)CC(O)=C1C=Nc1ccccc1-c1ccccc1 (centres undefined) | -15% | -11% | 10%[59 µM] | -3% | 35% | 3%
Cc1nc(N)sc1C(=O)N1N=N1 | u | -14% | 8.9µM* | -27% | 6% | 1%
Nc1[nH]nc2c1NN(c1ccc(Cl)cc1Cl)N2 | -24% | 25µM* | u | -7% | 0% | 8%
Cc1nc(NC(=O)c2ccccc2)sc1-c1csc(N)n1 | u | u | 8.9µM* | -17% | -20% | 10%
CC(C)(C)C(=O)N1CCN(c2ccc(Cl)cc2[N+](=O)[O-])CC1 | -30% | u | 2%[59 µM] | -2% | -21% | 6%
O=C(O)CSc1cc(C(=O)c2ccccc2O)cn2c(=O)c3c4c(sc3nc12)CCCC4 | 35µM* | 22µM* | u | u | 71µM* | x
Cc1c(Cl)ccc2sc(NC(=O)c3ccc(S(=O)(=O)N4CCCc5ccccc54)cc3)nc12 | 4% | 2% | 0%[59 µM] | x | 25%[57 µM] | 8%
CCCN1CCC(N2CCN(c3ccc([N+](=O)[O-])cc3)CC2)CC1 | 20µM* | 45µM* | x | -24% | u | x
Oc1ccc(/C=N/Nc2ccnc3cc(Cl)ccc23)cc1O | -12%[11.4 µM] | 40µM* | u | u | -19% | 9%
CCOc1ccc(-c2cnc(N)n2C)cc1 | -27% | u | x | -5% | 24% | -3%
Cc1ccc2nc(N3CCN(c4ccccc4)CC3)c3nnnn3c2c1 | 27% | 12% | 26%[59 µM] | x | 79% | -3%
CC(/C=N/n1cnnc1)=C\c1ccco1 | -22% | -4% | u | -21% | 25% | 2%
COC(=O)C(Cc1ccc(O)cc1)NC(=O)CCOc1ccc(OC)cc1 (centres undefined) | -10% | -5% | 13%[59 µM] | 24% | 38% | x
CC(=O)c1ccc(N2CCN(C(C)C(=O)Nc3ccc4c(c3)OCCO4)CC2)cc1 (centres undefined) | -13% | x | x | x | 27% | 1%
CCNC(=S)/N=C(/Nc1ccccc1)Nc1nc(C)cc(C)n1 | -24% | u | x | 4.5µM* | 2% | x
CCOC(=O)CSc1c(-c2ccc(Cl)cc2)[nH]c2ccccc12 | 22µM* | 9% | -12%[59 µM] | 17% | 3% | -5%

Bioassay records deposited in PubChem BioAssay by National Center for Advancing Translational Sciences (NCATS).
